Shown are actives, neighbours in structure and some others; about 1.4% of the full set was active somewhere.
IL2 activator: activators of IL-2; AID 652025; actives 0.065% (n = 360,000); activation, % (series mostly up to about 46 µM); IL-2 activation reporter assay, cell-based qHTS; stimulated with anti-CD3/CD4/CD28 beads; in transgenic mouse T cells; in the data active = activation above about 50%; inconclusive = mostly about 30% to 49%; also: 0% is about no effect
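EGFP and DsRed fluorescence is measured by plate cytometry in unstimulated transgenic mouse T cells exposed to compound for 60 minutes, then stimulated 18 hours at 37 degrees C with anti-CD3/anti-CD4 beads plus anti-CD28.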
BRCA1 expr act: activators of BRCA1 expression. MCF7-BRCA1-FFLuc reporter, luminescence, 48 h; response scale: scaled: vehicle 0%, 10 µM genistein 100%. actives 1.1% (n = 380,000). Potency, µM (doses to about 46.1 µM), inactives show at the top dose activation, most hits filed as activators; also: potency is read from the fitted curve at half-maximal effect; nearly all actives have a fitted effect of over 80% in size
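MCF7-BRCA1-FFLuc, 2000 cells/well; 2 h attach, 37 °C/5% CO2; compound 48 h; luciferase substrate 15 min; luminescence end-point. Norm. to genistein 10 microM max activation and DMSO; concentration-response curves fitted.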
N370S GC mod: inhibitors or activators of N370S glucocerebrosidase for Gaucher disease. N370S GC spleen homogenate, 4MU-glucoside fluorescence. P04062. Potency, µM (highest dose often 59.4 µM), inactives show at the highest dose activity change, negative = inhibition, actives largely listed as inhibitors. actives 0.092% (n = 330,000). AID 2101;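 also: potency is read from the fitted curve at half-maximal effect; 0% = full enzyme activity and -100% = no enzyme basal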
Integrin act MD: activates integrin-mediated alleviation for muscular dystrophy | alpha7betagal myoblasts, beta-gal FDG fluorescence, 48 h | Potency, µM (top dose mostly 38.3 µM), inactives show top-dose activation, usual class: activators | actives 0.064% (n = 350,000) | AID 624291;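 also: potency is read from the fitted curve at half-maximal effect; 100% = response of the positive control SU9516; nearly all actives have a fitted effect of over 60% in size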
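alpha7betagal+/- myoblasts (passage 13, 250/well) treated 48 h at 37C with compounds at 1:260 dilution of DMSO stock. Lysed, then beta-galactosidase activity read as FDG fluorescence (ex 480/em 540) after 30 min, with pre-read for autofluorescence.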
Chronic BCR inh: chronic active BCR signaling inhibition; ABC-DLBCL IkBa-CBG/CBR reporter, luminescence ratio, 4 h; Potency, µM (top dose mostly 46.1 µM), inactives show at the highest dose activity change, negative = inhibition, actives largely listed as inhibitors; actives 0.05% (n = 340,000); active = well fitted inhibition curve with a large enough effect in the signal ratio, with a control signal flat, not every such curve was filed as active; inconclusive = small, poorly fitted or top-dose-only effect, or effect the other way, or a change in a side signal; the % refers to the signal ratio;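 also: potency is read from the fitted curve at half-maximal effect; plate controls were basal doxycycline-induced cells for no effect and cells given 10 µM MG132 for full effect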
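Concentration-response series (up to 46 uM) were applied to TMD8 dual-reporter cells for 4 h at 37C with doxycycline. Green/red ratio, after filter-overlap correction, defined %Activity; red signal alone was normalised to basal cells and zero luminescence.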
Nrf2 activator: activates Nrf2 signaling; AREc32 ARE-luciferase reporter (MCF7-derived line), luminescence, 24 h; Potency, µM (titrated, usually from 46.1 µM), for the others: at the top dose activation, usual class: activators; actives 0.31% (n = 410,000); also: potency is read from the fitted curve at half-maximal effect; % of control where 0% means no effect; nearly all actives have a fitted effect of over 65% in size
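AREc32 cells carrying an ARE-driven firefly luciferase, 1000 cells/well in OPTI-MEM with 5% FBS, dosed after overnight attachment and incubated 24 hr at 37 deg C. Steady-Glo luminescence read after 30 min at RT.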
Active calls of the source: *. Unless noted, calls follow the shape of the dose curve; as a rule, active = well fitted curve in the direction sought with a large enough effect; inconclusive = small, poorly fitted or top-dose-only effect, or another doubt; inactive = no such curve, though single readings can be large; an effect the other way counts as inactive or inconclusive.

What do the screens show for `O=C(c1ccco1)N1CCN(c2ccc(Cl)cc2)CC1`?
IL2 activator: -0.7; BRCA1 expr act: 11.2µM*; N370S GC mod: 11.1%; Integrin act MD: 6.6%; Chronic BCR inh: inconclusive; Nrf2 activator: 0.6%

Results for O=C(N/N=C/C=C/c1ccco1)c1cccc([N+](=O)[O-])c1 ?
IL2 activator: -0.8; BRCA1 expr act: -28.1%; N370S GC mod: -1.0%; Integrin act MD: -2.9%; Chronic BCR inh: inconclusive; Nrf2 activator: 2.24µM*

What do the screens show for `Cc1nn(-c2ccccc2)c(C)c1/C=N/O`?
IL2 activator: 0.4; BRCA1 expr act: 0.3%; N370S GC mod: 0.7%; Integrin act MD: -15.4%; Chronic BCR inh: -5.9%; Nrf2 activator: 0.1%

What do the screens show for `Cc1cc(C)n(-c2nnc3c4ccccc4n(C)c3n2)n1`?
IL2 activator: 4.4; BRCA1 expr act: 1.41µM*; N370S GC mod: 0.3%; Integrin act MD: -6.9%; Chronic BCR inh: 9.8%; Nrf2 activator: 4.2%

Results for O=C1CN(CCN2CC(=O)NC(=O)C2)CC(=O)N1 ?
BRCA1 expr act: 8.1%

Results for COc1ccc(/C=C/C(=O)Nc2cc(C)on2)cc1 ?
IL2 activator: -0.9; BRCA1 expr act: 4.47µM*; N370S GC mod: 12.1%; Integrin act MD: 19.6%; Chronic BCR inh: 7.6%; Nrf2 activator: 2.0%

Results for O=C(N/N=C/c1c(Cl)cccc1Cl)c1ccccc1F ?
IL2 activator: 0.3; BRCA1 expr act: -6.6%; N370S GC mod: -13.2%; Integrin act MD: -4.7%; Chronic BCR inh: -2.6%; Nrf2 activator: 5.01µM*

Results for Cn1ccc2cc(-c3ccc4ncnc(NCc5cccnc5)c4c3)ccc21 ?
N370S GC mod: -19.3%; Chronic BCR inh: -0.5%

How did O=C(Cn1cnc2ccccc2c1=O)c1ccc2ccccc2c1 do in these assays?
IL2 activator: -0.3; BRCA1 expr act: 6.31µM*; N370S GC mod: 1.9%; Integrin act MD: 11.5%; Nrf2 activator: -0.3%

What do the screens show for `COc1ccc2c(c1OC)C(=O)OC2c1ccc(O)cc1` (centres undefined)?
BRCA1 expr act: -1.3%

How did CN(Cc1ccccc1)C(=O)COc1ccc(-c2nnco2)cc1 do in these assays?
IL2 activator: -1.6; BRCA1 expr act: 9.2%; N370S GC mod: 23.1%; Integrin act MD: -0.1%; Chronic BCR inh: inconclusive; Nrf2 activator: 1.8%

How did C=CCSc1nn2c(=O)c3ccccc3nc2s1 do in these assays?
IL2 activator: -0.4; BRCA1 expr act: 2.82µM*; N370S GC mod: 7.0%; Integrin act MD: inconclusive; Chronic BCR inh: inconclusive; Nrf2 activator: 6.1%

How did CCN1C(=O)[C@H]2[C@@H](c3ccc(C)cc3)N[C@]3(CCCN(CCC(C)C)C3=O)[C@H]2C1=O do in these assays?
IL2 activator: 2.2; BRCA1 expr act: 2.8%; Integrin act MD: -0.4%; Nrf2 activator: 0.1%

How did O=C(NCc1ccccn1)Nc1ccc(Cl)cc1Cl do in these assays?
IL2 activator: 0.5; BRCA1 expr act: 7.94µM*; N370S GC mod: -0.5%; Integrin act MD: -7.6%; Chronic BCR inh: 9.7%; Nrf2 activator: 0.1%

How did Cc1cccn2c(=O)cc(COc3ccc(NC(=O)COc4ccc(F)cc4)cc3)nc12 do in these assays?
Nrf2 activator: -1.6%

What do the screens show for `CCC(C)NC(=O)Cn1c(=O)n(CC2CCC(C(=O)NC)CC2)c(=O)c2sccc21` (centres undefined)?
Nrf2 activator: 0.1%

Results for CCNC(=O)N1C[C@H]2CON(C)[C@H]2C[C@H]1c1ccccc1Br ?
IL2 activator: -1.2; BRCA1 expr act: 1.1%; Integrin act MD: 1.7%; Nrf2 activator: 0.0%

What do the screens show for `CC1(c2nc3ccccc3[nH]2)CCCC2=Nc3ccccc3CN21` (centres undefined)?
IL2 activator: 1.4; BRCA1 expr act: 11.8%; Nrf2 activator: -0.9%

What do the screens show for `O=C(Nc1ccc2nc(-c3ccccc3)[nH]c2c1)c1ccco1`?
IL2 activator: 2.3; BRCA1 expr act: inconclusive; N370S GC mod: 2.1%; Integrin act MD: -4.4%; Chronic BCR inh: inconclusive; Nrf2 activator: 8.1%
